25 compounds from ChEMBL document CHEMBL4296182, “CO-ADD screening of NIH NCI Diversity Set V” can be followed below.

For part of these data: Potency and affinity values are given separately.

One experiment has as its system Staphylococcus aureus. The experiment in a line: Antibacterial activity against Staphylococcus aureus MRSA ATCC 43300 (CO-ADD:GP_020); MIC in CAMBH media using NBS plates, by Resazurin F(560/590). The class given is functional. The following applies: Concentration 20 uM, ASSAY_TEST Inhibition of Bacterial Growth, detection method Resazurin, Fluorescence (ex560/em590), MEDIA CAMHB, plate type 384well, CORNING #3640, time 18 hr.

The subject of a further experiment is Acinetobacter baumannii. Briefly: Antibacterial activity against Acinetobacter baumannii ATCC 19606 (CO-ADD:GN_034); MIC in CAMBH media using NBS plates, by Resazurin F(560/590). In kind it is functional. The following applies: Concentration 20 uM, ASSAY_TEST Inhibition of Bacterial Growth, detection method Resazurin, Fluorescence (ex560/em590), MEDIA CAMHB, plate type 384well, CORNING #3640, time 18 hr.

Another experiment has as its system Escherichia coli. Briefly: Antibacterial activity against Escherichia coli ATCC 25922 (CO-ADD:GN_001); MIC in CAMBH media using NBS plates, by Resazurin F(560/590). The class given is functional. The following applies: Concentration 20 uM, ASSAY_TEST Inhibition of Bacterial Growth, detection method Resazurin, Fluorescence (ex560/em590), MEDIA CAMHB, plate type 384well, CORNING #3640, time 18 hr.

Another experiment relates to Klebsiella pneumoniae. Conditions: Concentration 20 uM; ASSAY_TEST Inhibition of Bacterial Growth; detection method Absorption (OD600); MEDIA CAMHB; plate type 384well; NBS; CORNING #3640; time 18 hr.
The subject of a further experiment is Candida albicans. Conditions: 20 µM.
A further experiment relates to Cryptococcus neoformans. Conditions: Concentration 20 uM; ASSAY_TEST Inhibition of Fungal Growth; detection method Resazurin; Absorption (OD600-OD570); plate type 384well; NBS; CORNING #3640.

With `CC(=O)OCCn1c2nc(=O)[nH]c(=O)c-2nc2cc(C)c(C)cc21`, the Inhibition with Staphylococcus aureus was -0.64%; in the experiment on Acinetobacter baumannii it was -11.64%; in the experiment on Escherichia coli, 4.08%; in the experiment on Klebsiella pneumoniae, 3.5%; in the experiment with Candida albicans, -0.26%; with Cryptococcus neoformans, -7.97%.

In the case of `CC12CCC(/C(=N/c3ccc(/N=C4\C(=O)C5(C)CCC4C5(C)C)cc3)C1=O)C2(C)C`, the Inhibition with Staphylococcus aureus is -7.11%; with Acinetobacter baumannii, -9.62%; in the experiment with Escherichia coli, 14.23%; in the experiment on Klebsiella pneumoniae it was 11.61%; with Candida albicans it was 0.19%; in the experiment with Cryptococcus neoformans, -4.9%.

Take `CCOC(=O)Nc1ccc2nc(N3CCCCCC3)sc2c1`: the Inhibition with Staphylococcus aureus is 14.81%; in the experiment on Acinetobacter baumannii it was 14.56%; in the experiment on Escherichia coli, 8.66%; in the experiment on Klebsiella pneumoniae, 9.37%; with Candida albicans, 0.84%; in the experiment on Cryptococcus neoformans, -12.19%.

Regarding `Nc1ccc(Br)cc1Br`, the Inhibition was 10.2% in the experiment on Staphylococcus aureus; 5.55% in the experiment with Acinetobacter baumannii; 2.13% with Escherichia coli; 7.43% in the experiment on Klebsiella pneumoniae; 6.15% in the experiment on Candida albicans; -7% in the experiment with Cryptococcus neoformans.

Take `CC(C1=C(CCN(C)C)Cc2ccccc21)c1ccccn1.O=C(O)/C=C\C(=O)O` (stereo not given) [DIMETHINDENE MALEATE]: the Inhibition was 21.63% in the experiment on Staphylococcus aureus; -11.43% in the experiment with Acinetobacter baumannii; 16.27% in the experiment with Escherichia coli; 18.33% in the experiment on Klebsiella pneumoniae; 1.91% in the experiment on Candida albicans; -1.76% in the experiment with Cryptococcus neoformans.

With `CSc1nc(O)nnc1Sc1ccccc1`, the Inhibition with Staphylococcus aureus was -5.45%; in the experiment with Acinetobacter baumannii it was -15.47%; in the experiment on Escherichia coli, 6.74%; with Klebsiella pneumoniae, 7.57%; in the experiment with Candida albicans it was 13.4%; in the experiment with Cryptococcus neoformans it was -16.19%.

`COc1ccc(/N=N/c2ccc(N)nc2N)cc1`: the Inhibition with Staphylococcus aureus was 0.3%; in the experiment on Acinetobacter baumannii, -8.88%; with Escherichia coli, 5.08%; with Klebsiella pneumoniae, 7.55%; with Candida albicans, 4.94%; in the experiment with Cryptococcus neoformans it was -6.06%.

For `CC1OC1c1ccc(-c2ccc(C3OC3C)cc2)cc1` (stereo not given), the Inhibition is 3.27% with Staphylococcus aureus; -0.69% with Acinetobacter baumannii; 9.33% in the experiment on Escherichia coli; 23.63% in the experiment on Klebsiella pneumoniae; 7.55% in the experiment with Candida albicans; -6.65% in the experiment on Cryptococcus neoformans.

As for `O=C1c2ccccc2C2=C3C(O)=NN=C3CCN12`, the Inhibition was 13.67% with Staphylococcus aureus; 14.87% with Acinetobacter baumannii; 4.79% in the experiment with Escherichia coli; 9.82% in the experiment on Klebsiella pneumoniae; 5.2% in the experiment on Candida albicans; -1.84% in the experiment with Cryptococcus neoformans.

On to `Oc1ccc(/N=N/c2ccccc2)c(O)c1/N=N/c1ccccc1`, for which the Inhibition was -22.17% in the experiment with Staphylococcus aureus; 3.79% in the experiment on Acinetobacter baumannii; -20.22% with Escherichia coli; -6.85% in the experiment on Klebsiella pneumoniae; 8.07% with Candida albicans; 33.55% with Cryptococcus neoformans.

Regarding `CC1(c2ccc3ccccc3c2)CCC(=O)O1` (stereo not given), the Inhibition in the experiment with Staphylococcus aureus was 11.1%; in the experiment on Acinetobacter baumannii, -6.13%; in the experiment with Escherichia coli, 7.71%; in the experiment with Klebsiella pneumoniae, 5.94%; in the experiment on Candida albicans it was 2.15%; in the experiment with Cryptococcus neoformans, -9.46%.

Turning to `CN(/N=N/c1[nH]cnc1C(=O)NN)C1CCCCC1`, the Inhibition is 8.69% in the experiment on Staphylococcus aureus; 8.54% in the experiment on Acinetobacter baumannii; -4.79% with Escherichia coli; 11.56% in the experiment with Klebsiella pneumoniae; 3.97% in the experiment with Candida albicans; -4.73% with Cryptococcus neoformans.

In the case of `Cc1nnc2nc(-c3ccccc3)nc(-c3ccccc3)n12`, the Inhibition was -12.94% with Staphylococcus aureus; 8.22% in the experiment with Acinetobacter baumannii; 2.26% in the experiment with Escherichia coli; 4.14% in the experiment on Klebsiella pneumoniae; 4.58% in the experiment with Candida albicans; -11.59% with Cryptococcus neoformans.

With `CN1CCN(C2=NCCO2)CC1`, the Inhibition is 4.85% in the experiment with Staphylococcus aureus; -15.45% in the experiment with Acinetobacter baumannii; 15.25% in the experiment on Escherichia coli; 13.16% in the experiment on Klebsiella pneumoniae; 3.03% in the experiment on Candida albicans; 6.31% in the experiment on Cryptococcus neoformans.

Consider `c1ccc(-c2nnc(-c3ccccc3)nn2)cc1`, for which the Inhibition is 8.93% in the experiment on Staphylococcus aureus; 4.53% in the experiment with Acinetobacter baumannii; 11.38% in the experiment with Escherichia coli; -4.08% in the experiment with Klebsiella pneumoniae; -1.88% with Candida albicans; -7.33% with Cryptococcus neoformans.

Turning to `CN1C(=C=Cc2cc(I)c(O)c(I)c2)C(C)(C)c2ccccc21`, the Inhibition turned out to be 20.66% in the experiment on Staphylococcus aureus; 1.84% in the experiment on Acinetobacter baumannii; 10.92% in the experiment with Escherichia coli; 7.2% in the experiment with Klebsiella pneumoniae; 6.34% in the experiment with Candida albicans; 5.51% with Cryptococcus neoformans.

As for `Oc1ccnc(Nc2ccc(Cl)cc2)n1`, the Inhibition with Staphylococcus aureus is 11.15%; with Acinetobacter baumannii, -11.5%; in the experiment on Escherichia coli, 6.59%; in the experiment with Klebsiella pneumoniae, -5.88%; in the experiment with Candida albicans, 0.12%; in the experiment with Cryptococcus neoformans, -10.08%.

Consider `COc1ccccc1/C=C1\Cc2ccccc2C1=O`, for which the Inhibition with Staphylococcus aureus is -0.35%; in the experiment with Acinetobacter baumannii, 7.42%; in the experiment on Escherichia coli it was -7.65%; with Klebsiella pneumoniae, 12%; in the experiment with Candida albicans, 10.8%; with Cryptococcus neoformans, -2%.

Turning to `CC1=C(O)C(=O)C(c2c(C)cc(C)c(Br)c2C)=C(O)C1=O`, the Inhibition is 15.91% in the experiment on Staphylococcus aureus; 1.25% in the experiment with Acinetobacter baumannii; 4.64% in the experiment with Escherichia coli; 20.53% with Klebsiella pneumoniae; 19.7% in the experiment on Candida albicans; -3.3% in the experiment with Cryptococcus neoformans.

On to `CCN(CC)CCNc1c(C)nc(C#N)c(N)[n+]1[O-]`, for which the Inhibition with Staphylococcus aureus was 6.23%; with Acinetobacter baumannii, -9.24%; in the experiment with Escherichia coli, 11.24%; with Klebsiella pneumoniae, 8.95%; in the experiment with Candida albicans it was 2.9%; in the experiment on Cryptococcus neoformans, -16.29%.

As to `COC1C(=O)CCC2(CO2)C1(O)C1(C)OC1CC=C(C)C` (stereo not given), the Inhibition with Staphylococcus aureus was -15.99%; in the experiment on Acinetobacter baumannii, -18.89%; in the experiment on Escherichia coli, 14.59%; in the experiment on Klebsiella pneumoniae, 5.17%; in the experiment on Candida albicans, 9.99%; with Cryptococcus neoformans, -9.09%.

Take `CCN1CCCCC(=N\O)/C(=N/O)CCCC1`: the Inhibition was -0.99% in the experiment on Staphylococcus aureus; -8.24% in the experiment with Acinetobacter baumannii; 1.26% with Escherichia coli; 23.74% in the experiment with Klebsiella pneumoniae; -0.06% in the experiment with Candida albicans; -7.99% in the experiment on Cryptococcus neoformans.

For the compound `O=C(CC1C=Cc2ccccc2N1C(=O)c1ccccc1)c1ccccc1` (stereo not given), the Inhibition in the experiment on Staphylococcus aureus was 3.75%; with Acinetobacter baumannii, 6.29%; in the experiment on Escherichia coli it was 9.32%; in the experiment with Klebsiella pneumoniae, 9.71%; in the experiment with Candida albicans, 2.1%; with Cryptococcus neoformans, -5.82%.

Consider `c1ccc(-c2nnc(-c3ccccn3)s2)nc1`, for which the Inhibition with Staphylococcus aureus is 3.28%; with Acinetobacter baumannii it was -18.69%; with Escherichia coli, 9.86%; in the experiment on Klebsiella pneumoniae, 4.63%; in the experiment on Candida albicans, 4.16%; in the experiment on Cryptococcus neoformans, -18.42%.

For the compound `COc1ccc2nc3cc(Cl)ccc3c(Nc3cc(C(C)C)c(O)cc3C)c2c1`, the Inhibition with Staphylococcus aureus was 18.28%; with Acinetobacter baumannii, -16.67%; with Escherichia coli, 18.01%; in the experiment on Klebsiella pneumoniae, 9.53%; in the experiment with Candida albicans, -0.84%; with Cryptococcus neoformans it was -12.42%.
